The full data set covers some 7,900 targets. This sample favours those with a hit. About 0.6% of all pairs of compound and target were hits.
Experiments:
Assay in all cases: log2 fold change, soluble protein after heating vs DMSO (PISA); higher = thermal stabilisation; K562 cells, 10 uM, 30 min; active = over 0.2 and 3.5 SD of the protein, either way, in both replicates (recomputed)
[1] = compound: C1=CC=C(C=C1)[C@H](COC2=CC3=C(C=C2)NC(=O)N3)NC(=O)C4=CC=CN(C4=O)CC5=CC(=C(C=C5)F)F
How it was run: (§1)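 Quantification of soluble protein used TMTpro 16plex LC-MS/MS, with channel sums equalised. Samples were the supernatant after 21,000xg for 90 min of pooled aliquots from K562 cells (2×10^6 cells/mL) treated with 10 μM compound for 30 min, heated for 3 min over 48°C-58°C, and extracted in PBS with 0.5% NP-40 at 4°C. Values, from duplicates, describe thermal stability against control samples on a log2 fold-change scale.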

[2] = compound: CC1=C(SC2=C1C(=N[C@H](C3=NN=C(N32)C)CC(=O)N)C4=CC=C(C=C4)Cl)C
How it was run: as §1

[3] = compound: CC1=C2C(=CC=C1)N=C(N(C2=O)C3=CC=CC=C3C)CN4C=NC5=C(N=CN=C54)N
How it was run: as §1

[4] = compound: Cc1sc2c(c1C)C(c1ccc(Cl)cc1)=N[C@@H](CC(=O)OC(C)(C)C)c1nnc(C)n1-2
How it was run: as §1

[5] = compound: c1ccc([C@@H]2C[C@H]2NC2CCNCC2)cc1
How it was run: as §1

Measured: log2 fold change

QKI (UniProt Q96PU8)
Chain of UniProt Q96PU8 (Q96PU8 whole entry, looked up): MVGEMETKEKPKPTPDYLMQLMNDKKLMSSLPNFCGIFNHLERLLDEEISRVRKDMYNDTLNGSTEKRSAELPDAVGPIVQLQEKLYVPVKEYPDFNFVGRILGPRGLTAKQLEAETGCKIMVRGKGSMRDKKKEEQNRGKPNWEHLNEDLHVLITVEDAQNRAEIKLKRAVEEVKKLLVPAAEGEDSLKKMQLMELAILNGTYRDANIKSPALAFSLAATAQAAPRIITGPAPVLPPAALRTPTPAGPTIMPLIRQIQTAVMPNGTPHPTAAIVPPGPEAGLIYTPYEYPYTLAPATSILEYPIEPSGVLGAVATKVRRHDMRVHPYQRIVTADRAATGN
inactive: [1] -0.016 | [2] 0.039 | [3] 0.105 | [4] -0.082 | [5] 0.01

PRKACA (UniProt P17612)
inactive: [1] -0.01 | [2] 0.005 | [3] -0.053 | [4] -0.009 | [5] 0.035

PSMD12 (UniProt O00232)
Chain of UniProt O00232 (O00232 whole entry, looked up): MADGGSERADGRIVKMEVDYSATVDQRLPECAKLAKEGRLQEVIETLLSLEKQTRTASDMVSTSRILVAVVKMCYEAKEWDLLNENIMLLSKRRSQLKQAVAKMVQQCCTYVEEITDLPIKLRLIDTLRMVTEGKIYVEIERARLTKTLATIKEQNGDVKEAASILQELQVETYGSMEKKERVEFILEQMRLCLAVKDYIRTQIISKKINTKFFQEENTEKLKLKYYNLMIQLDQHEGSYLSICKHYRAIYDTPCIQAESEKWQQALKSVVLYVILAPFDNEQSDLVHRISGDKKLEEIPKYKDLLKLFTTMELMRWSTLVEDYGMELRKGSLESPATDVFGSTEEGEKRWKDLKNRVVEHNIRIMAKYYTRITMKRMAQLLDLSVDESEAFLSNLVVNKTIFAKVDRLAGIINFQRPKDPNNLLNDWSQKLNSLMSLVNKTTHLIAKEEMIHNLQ
inactive: [1] 0.021 | [2] -0.063 | [3] -0.066 | [4] -0.045 | [5] -0.009

PRPF4B (UniProt Q13523)
Chain of UniProt Q13523 (Q13523 whole entry, looked up): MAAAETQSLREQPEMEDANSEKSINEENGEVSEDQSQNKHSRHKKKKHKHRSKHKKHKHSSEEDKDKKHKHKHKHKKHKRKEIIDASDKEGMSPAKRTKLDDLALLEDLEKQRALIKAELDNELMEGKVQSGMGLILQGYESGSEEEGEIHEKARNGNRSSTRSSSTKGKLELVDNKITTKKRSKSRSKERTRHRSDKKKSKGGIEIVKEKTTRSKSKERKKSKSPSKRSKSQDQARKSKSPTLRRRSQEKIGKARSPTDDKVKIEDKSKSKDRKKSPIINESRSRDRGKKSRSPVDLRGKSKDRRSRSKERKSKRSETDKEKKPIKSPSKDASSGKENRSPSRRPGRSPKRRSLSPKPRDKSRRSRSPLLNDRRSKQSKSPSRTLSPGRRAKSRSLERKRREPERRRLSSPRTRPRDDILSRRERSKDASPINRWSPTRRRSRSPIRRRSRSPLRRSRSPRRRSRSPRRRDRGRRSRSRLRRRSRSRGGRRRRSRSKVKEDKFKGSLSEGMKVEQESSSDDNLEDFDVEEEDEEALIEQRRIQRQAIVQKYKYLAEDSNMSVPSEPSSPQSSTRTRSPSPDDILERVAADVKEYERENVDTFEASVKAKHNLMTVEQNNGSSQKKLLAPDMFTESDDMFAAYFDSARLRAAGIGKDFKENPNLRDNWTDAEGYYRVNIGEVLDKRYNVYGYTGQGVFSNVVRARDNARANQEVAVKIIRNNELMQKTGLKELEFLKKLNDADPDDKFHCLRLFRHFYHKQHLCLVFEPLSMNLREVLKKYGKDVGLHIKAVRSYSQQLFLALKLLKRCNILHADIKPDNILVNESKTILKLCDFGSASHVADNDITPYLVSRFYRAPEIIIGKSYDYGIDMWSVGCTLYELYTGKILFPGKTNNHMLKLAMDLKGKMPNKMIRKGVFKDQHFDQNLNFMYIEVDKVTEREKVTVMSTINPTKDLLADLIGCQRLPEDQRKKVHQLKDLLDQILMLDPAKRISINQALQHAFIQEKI
inactive: [1] 0.118 | [2] -0.098 | [3] 0 | [4] 0.109 | [5] 0.168

PRKAB2 (UniProt O43741)
Chain of UniProt O43741 (O43741 whole entry, looked up): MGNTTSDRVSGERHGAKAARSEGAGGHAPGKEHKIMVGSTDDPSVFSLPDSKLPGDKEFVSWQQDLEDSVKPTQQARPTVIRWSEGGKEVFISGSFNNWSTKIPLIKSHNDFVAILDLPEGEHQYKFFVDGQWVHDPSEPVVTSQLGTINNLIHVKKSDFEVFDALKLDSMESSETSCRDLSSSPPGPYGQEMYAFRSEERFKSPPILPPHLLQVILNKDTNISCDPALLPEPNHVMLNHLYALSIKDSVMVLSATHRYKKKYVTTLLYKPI
inactive: [1] -0.133 | [2] 0.084 | [3] -0.087 | [4] -0.117 | [5] -0.077

PSMD8 (UniProt P48556)
Chain of UniProt P48556 (P48556 whole entry, looked up): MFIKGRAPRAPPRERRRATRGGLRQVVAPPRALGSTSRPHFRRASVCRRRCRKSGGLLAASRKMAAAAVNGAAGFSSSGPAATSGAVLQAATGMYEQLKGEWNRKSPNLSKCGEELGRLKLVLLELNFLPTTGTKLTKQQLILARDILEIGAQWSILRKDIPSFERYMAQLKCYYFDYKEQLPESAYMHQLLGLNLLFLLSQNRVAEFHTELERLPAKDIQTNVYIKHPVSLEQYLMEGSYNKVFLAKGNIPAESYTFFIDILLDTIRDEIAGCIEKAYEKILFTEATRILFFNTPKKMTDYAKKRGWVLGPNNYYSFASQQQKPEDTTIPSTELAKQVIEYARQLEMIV
inactive: [1] 0.014 | [2] -0.07 | [3] -0.01 | [4] -0.001 | [5] 0.071

PGGT1B (UniProt P53609)
Chain of UniProt P53609 (P53609 whole entry, looked up): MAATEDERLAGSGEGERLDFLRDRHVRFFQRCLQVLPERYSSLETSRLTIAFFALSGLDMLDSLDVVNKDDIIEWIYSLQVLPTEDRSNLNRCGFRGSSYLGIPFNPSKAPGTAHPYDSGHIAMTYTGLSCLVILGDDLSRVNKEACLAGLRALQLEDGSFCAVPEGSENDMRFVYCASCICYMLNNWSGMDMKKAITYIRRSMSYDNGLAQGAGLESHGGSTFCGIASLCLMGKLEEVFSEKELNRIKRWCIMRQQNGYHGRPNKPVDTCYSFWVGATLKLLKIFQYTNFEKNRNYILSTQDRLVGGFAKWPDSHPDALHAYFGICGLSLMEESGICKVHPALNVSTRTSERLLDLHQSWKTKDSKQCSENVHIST
inactive: [1] 0.025 | [2] 0.066 | [3] 0.051 | [4] -0.018 | [5] -0.004

POLD3 (UniProt Q15054)
Chain of UniProt Q15054 (Q15054 whole entry, looked up): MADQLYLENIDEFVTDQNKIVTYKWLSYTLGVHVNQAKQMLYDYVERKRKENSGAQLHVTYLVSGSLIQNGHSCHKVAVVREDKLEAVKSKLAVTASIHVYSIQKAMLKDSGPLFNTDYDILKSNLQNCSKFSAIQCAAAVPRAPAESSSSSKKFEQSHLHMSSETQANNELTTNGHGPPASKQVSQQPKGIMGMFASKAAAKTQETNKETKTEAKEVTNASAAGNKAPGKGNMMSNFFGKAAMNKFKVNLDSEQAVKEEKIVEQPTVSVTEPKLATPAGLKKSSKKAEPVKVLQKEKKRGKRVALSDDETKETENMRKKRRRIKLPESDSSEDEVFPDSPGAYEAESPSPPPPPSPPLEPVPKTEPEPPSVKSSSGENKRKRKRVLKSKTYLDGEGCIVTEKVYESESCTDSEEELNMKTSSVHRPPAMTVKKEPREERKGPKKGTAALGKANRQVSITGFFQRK
inactive: [1] -0.027 | [2] 0.14 | [3] 0.104 | [4] -0.037 | [5] -0.009

PRKACB isoform 2 (UniProt P22694)
inactive: [1] -0.06 | [2] 0.021 | [3] 0.032 | [4] -0.038 | [5] 0.003

From the supplement of paper PMC10849652
